Screening results: PubChem BioAssay, National Center for Advancing Translational Sciences (NCATS)
Shown are actives, neighbours in structure and some others; about 19% of the full set was active somewhere.
TDP1 cell noCPT = qHTS for Inhibitors of human tyrosyl-DNA phosphodiesterase 1 (TDP1): qHTS in cells in absence of CPT; DT40 Tdp1-/- hTDP1 cells, no CPT, ATP luminescence, 48 h; Potency, µM (highest dose often 46.2 µM), inactives show at the highest dose activity change, negative = growth inhibition, usual class: inhibitors; 15% of 420,000 active; note: potency is the fitted concentration of half-maximal effect; nearly all actives have a fitted effect of over 55% in size
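Growth kinetics read by CellTiter-Glo luminescence after ≥48 hr at 37 °C. Cells: DT40 Tdp1-/- stably carrying human TDP1, 400 per well, compound exposure in the absence of CPT (DMSO vehicle).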
DT40 TDP1 CPT = qHTS for Inhibitors of human tyrosyl-DNA phosphodiesterase 1 (TDP1): qHTS in cells in presence of CPT | chicken DT40 Tdp1-/-;hTDP1 cells + 20 nM CPT, ATP luminescence, 48 h | Potency, µM (highest dose often 46.2 µM), for inactives: top-dose activity change, negative = growth inhibition, hits mostly inhibitors | 12% of 420,000 active; note: potency is the fitted concentration of half-maximal effect; nearly all actives have a fitted effect of over 55% in size
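Chicken DT40 Tdp1-/- cells complemented with human TDP1, 400 cells/well, exposed to compounds plus 20 nM camptothecin for at least 48 h at 37 C; viability read as ATP content by CellTiter-Glo luminescence.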
IL1B secr inh = qHTS for Inhibitors of Inflammasome Signaling: IL-1-beta AlphaLISA Primary Screen. AID 743279, 2014. THP-1 LPS/ATP IL-1B secretion, AlphaLISA, 16 h; stronger effect = lower value. activity change, % at 57.5 µM. 4.7% of 360,000 active; in the data active = activity change below about -50%; inconclusive = mostly about -30% to -49%
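Secreted IL-1B measured by AlphaLISA bead assay after 16 h compound exposure of THP-1 cells; compounds (final up to 57.5 uM) added 1 h before LPS (250 ng/mL) and ATP (1.25 mM) stimulation; lower signal means less secretion.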
HT1080-NT tox = qHTS for induction of synthetic lethality in tumor cells producing 2HG: qHTS for the HT-1080-NT fibrosarcoma cell line; AID 686970, 2013; HT-1080-NT fibrosarcoma viability, CellTiter-Glo ATP luminescence, 48 h; Potency, µM (highest dose often 46.1 µM), inactives show top-dose activity, negative = less viability, actives largely listed as cytotoxic; 1.6% of 360,000 active;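 note: NT is the 2HG producing partner of a matched IDH1 knockdown line; potency is the fitted concentration of half-maximal effect; 0% = DMSO-treated cells and -100% = media-only wells without cells; nearly all actives have a fitted effect of over 55% in size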
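HT-1080-NT fibrosarcoma cells (2HG-overproducing), 750 cells/well in RPMI with 5% FBS, dosed after 2 h and incubated 48 h at 37C. CellTiter-Glo luminescence normalized to DMSO and no-cell wells; concentration-response curves fitted and classed.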
HT1080 IDH1KD tx = qHTS for induction of synthetic lethality in tumor cells producing 2HG: qHTS for the HT-1080-IDH1KD cell line; HT-1080 IDH1 knockdown viability, ATP luminescence, 48 h; Potency, µM (doses to about 46.1 µM), without a hit: top-dose activity, negative = toxicity, actives largely listed as cytotoxic; 2% of 360,000 active;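 note: potency is the fitted concentration of half-maximal effect; 0% = DMSO wells and -100% = cell-free medium wells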
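After a 2 h attachment period, IDH1KD HT-1080 cells took pin-transferred compound for 48 h at 37 °C; ATP-based luminescence after 10 min room-temperature reagent incubation reported viability.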
Active calls of the source: *; ? = inconclusive; . = not tested or not shown; [ ] = another dose, or the depositor's remark. Unless noted, calls come from the whole dose curve; as a rule, active = well fitted curve in the direction sought with a large enough effect; inconclusive = small, poorly fitted or top-dose-only effect, or another doubt; inactive = no such curve, though single readings can be large; an effect the other way counts as inactive or inconclusive. Unless noted, % is set by controls: 0 for no effect and ±100 for the full control effect.

SMILES | TDP1 cell noCPT | DT40 TDP1 CPT | IL1B secr inh | HT1080-NT tox | HT1080 IDH1KD tx
CN(C)CCNC(=O)CN1C(=O)CSc2ccc(S(=O)(=O)N3CCCCC3)cc21 | 7.7% | -3.7% | -20.5 | 21.2% | 10.8%
Cc1noc(/C=C/c2ccccc2F)c1S(=O)(=O)N1CCC(C(=O)N2CCN(C)CC2)CC1 | ? | ? | 0.0 | ? | ?
CCCCn1c(=NC(C)=O)c(C#N)cc2c(=O)n3cccc(C)c3nc21 | 18.4µM* | -29.4% | 60.3 | 3.9% | -4.0%
CC(C)N(CCCNC(=O)C1CCC(CNS(=O)(=O)c2ccccc2)CC1)Cc1ccccc1 (stereo unspecified) | ? | ? | 16.8 | 1.6% | -13.4%
COc1ccc(NC(=S)NC(NC(=O)c2ccc(Cl)cc2Cl)C(Cl)(Cl)Cl)c([N+](=O)[O-])c1 (stereo unspecified) | ? | ? | -95.4* | ? | 13.9%[9.24 µM]
CCC(=O)N1CCc2cc(CNS(=O)(=O)c3c(C)cc(C)cc3C)ccc21 | 20.6µM* | ? | . | . | .
C[C@H]1CN=C(Nc2ccccc2)N1CC1CCCCC1 | ? | ? | -3.9 | -3.1% | 2.5%
CC(C)Cn1c(=O)c2ccccc2n2c(CCC(=O)NC3CCN(Cc4ccccc4)CC3)nnc12 | 1.1% | 6.2% | -11.2 | 12.4% | 20.5%
CN=c1scc(C)n1/N=C/c1ccc(O)cc1 | 23.1µM* | ? | -12.9 | -1.9% | -10.7%
COc1ccc(CCNC(=O)Cn2c(=O)n(Cc3ccco3)c(=O)c3ccc(Cl)cc32)cc1OC | 23.1µM* | ? | -3.2 | 0.0% | 11.3%
Cc1ccc(S(=O)(=O)N2CCN(C(=O)c3ccc(N4CCCCC4)c([N+](=O)[O-])c3)CC2)cc1 | -17.4% | ? | -61.9* | 13.7% | 4.6%
COc1ccccc1-n1cc(-c2ccc(C)cc2)[nH]c1=S | 4.11µM* | 3.66µM* | 13.4 | 10.3µM* | ?
CCCn1c(C)cc(/C=C(\C#N)C(=O)OCC(=O)N(CC)c2c(N)n(Cc3ccccc3)c(=O)[nH]c2=O)c1C | -25.6% | ? | ? | -9.6% | -0.4%
COCC(=O)N(Cc1ccc(OC)cc1)Cc1nc2ccccc2c(=O)[nH]1 | -2.6% | -1.5% | 5.8 | 1.3% | 10.8%
CC[C@]12c3[nH]c4ccc(OC)cc4c3CCN1C(=O)C(CC(=O)NCCCOC)C[C@@H]2C(=O)N1CCN(C(=O)C2CC2)CC1 (stereo partly specified) | 3.0% | ? | -1.8 | 0.8% | 3.5%
Cc1nn2c(nc(N3CCCCC3)c3ccccc32)c1C=O | ? | -5.9% | -74.4* | ? | -24.7%
CC(C)C[C@@H](CNCC(=O)[C@H](C)NC(=O)c1[nH]cnc1C(=O)N[C@@H](C)CN)NC(=O)c1nc[nH]c1C(=O)N[C@@H](C)C(=O)O | -2.6% | 1.1% | -1.4 | -1.0% | -6.5%
Cn1c(CC(O)c2nc3ccccc3n2C)nc2ccccc21 (stereo unspecified) | -0.2% | 8.9% | -1.7 | 11.9% | -0.9%
CCN1C=CC2=C(C#N)C(N)C(C#N)(C#N)C(c3ccccc3C(F)(F)F)C2C1 (stereo unspecified) | 23.1µM* | ? | -7.8 | -3.5% | -9.5%
Cc1ccccc1C(=O)c1c[nH]c(C(=O)NCc2cccs2)c1 | ? | ? | ? | 17.0% | 11.6%
O=C(Nc1ccccn1)c1c(O)c2cccc3c2n(c1=O)CCC3 | 14.6µM* | 14.6µM* | 19.0 | 2.1% | 5.9%
O=C(c1ccc(Cl)cc1)C1CCN(C(=O)c2ccc(F)cc2)CC1 | 10.3µM* | 20.6µM* | -4.5 | -29.3% | 8.3%
C#CCOCCOCCOCCNc1nc(N2CCN(C(=O)CCCCCCCCCCNC(=O)[C@H](CO)n3cc(CCCSC)nn3)CC2)nc(N2CCN(C(=O)CCCCCCCCCCNC(=O)[C@H](CCCN=C(N)N)n3cc(C[C@@H](C)CC)nn3)CC2)n1 | 23.1µM* | ? | -102.7* | ? | ?
CC(OC(=O)c1ccc(OCC2CCCO2)cc1)C(=O)N(C)Cc1ccccc1 (stereo unspecified) | ? | ? | -3.4 | 3.8% | -2.8%
Cn1c(=O)n(C)c2cc(S(=O)(=O)NCCc3ccccc3)ccc21 | 23.1µM* | 23.1µM* | 18.3 | -2.0% | -12.2%
SMILES | TDP1 cell noCPT | DT40 TDP1 CPT | IL1B secr inh | HT1080-NT tox | HT1080 IDH1KD tx
CCC(CC)c1nnc(NC(=O)CCCN2C(=O)c3ccccc3C2=O)s1 | -1.4% | 6.6% | -1.2 | 9.6% | 7.5%
O=C1CN(C(=O)c2cccc(Br)c2)C(c2ccccc2)c2cc(Cl)ccc2N1 (stereo unspecified) | ? | 5.17µM* | . | . | .
Cc1ccc(C(=O)NCC(=O)OC(C)C(=O)NC2CCCCC2C)cc1C (stereo unspecified) | -13.4% | 11.1% | 21.3 | 7.5% | 3.3%
CCOC(=O)C(=CNc1cc(C)ccn1)C(=O)OCC | ? | -4.2% | 18.7 | 0.2% | 1.7%
COc1ccc(NC(=O)c2ccc3[nH]c(C)c(C)c3c2)c(OC)c1 | 18.4µM* | 23.1µM* | -5.5 | -4.4% | -20.1%
CCn1c(=O)c2cc(C(=O)N3CCOCC3)sc2c2ccccc21 | ? | -21.1% | -20.4 | 15.7% | 2.4%
Cc1cc(C)c(C#N)c(SCc2ccccc2[N+](=O)[O-])n1 | ? | -0.5% | 0.0 | 6.9% | 8.6%
COC(=O)[C@H](CC(C)C)NC(=O)/C=C/[C@H]1O[C@@H](n2cc(C)c(=O)[nH]c2=O)C[C@@H]1O | 21.1% | 4.6% | -18.7 | 20.6% | 26.5%
Cc1c(OC(C)C(=O)NCc2ccccn2)ccc2c3c(c(=O)oc12)CCCC3 (stereo unspecified) | ? | 13µM* | -27.7 | -8.0% | -13.1%
CC1(C(=O)NS(=O)(=O)c2ccccc2Cl)CCN1C(=O)CC(c1ccccc1)c1ccccc1 (stereo unspecified) | 7.31µM* | 4.11µM* | 28.0 | -0.3% | 8.8%
O=C(NCc1ccccc1)N1CCN(c2ccc(F)cc2)CC1 | 14.6µM* | 18.4µM* | -6.0 | 22.9% | 21.2%
Cc1nc(C(=O)NNC(=O)c2ccc(C(F)(F)F)cc2)cs1 | 20.6µM* | ? | 55.3 | -24.4% | ?
COc1cccc(N2CCN(S(=O)(=O)c3ccc4ccccc4c3)CC2)c1 | ? | ? | -0.3 | -6.2% | -9.7%
CC(=O)COc1ccc2c3c(c(=O)oc2c1C)CCCCC3 | ? | 14.6µM* | -12.1 | 1.5% | 7.7%
CCCCCn1c(CNC(C)=O)nc2ccccc21 | ? | ? | 6.2 | 1.8% | -4.5%
O=C(COc1ccccc1[N+](=O)[O-])N(Cc1ccco1)c1ccccn1 | -26.0% | -3.7% | . | . | .
